D2 antag: antagonizes the human D2 dopamine receptor; HEK293 TREx D2 cells, calcium flux, dopamine EC80; inhibition, % at 10 µM; 2% of 340,000 active; in the data active means inhibition above about 30%; inactive means below that, where a call was filed
Target sequence (P14416 whole entry, looked up): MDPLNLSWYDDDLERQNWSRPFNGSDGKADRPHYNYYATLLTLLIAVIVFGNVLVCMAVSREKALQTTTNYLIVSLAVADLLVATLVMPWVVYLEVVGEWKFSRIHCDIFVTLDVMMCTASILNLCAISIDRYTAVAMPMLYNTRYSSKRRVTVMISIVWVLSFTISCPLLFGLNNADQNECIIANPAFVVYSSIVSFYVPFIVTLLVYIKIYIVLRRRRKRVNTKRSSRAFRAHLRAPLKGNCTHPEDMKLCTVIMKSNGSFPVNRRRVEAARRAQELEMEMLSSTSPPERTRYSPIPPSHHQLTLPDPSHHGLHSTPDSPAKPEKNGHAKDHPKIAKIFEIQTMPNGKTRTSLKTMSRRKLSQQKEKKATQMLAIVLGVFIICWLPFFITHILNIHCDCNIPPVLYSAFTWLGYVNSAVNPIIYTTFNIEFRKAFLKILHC
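Antagonism is scored as inhibition of an EC80 dopamine-evoked calcium signal in a force-coupled, tetracycline-inducible HEK293 T-REx D2 line, with compound present 180 s before agonist.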
D2 PAM-1: positive allosteric modulators of human D2 dopamine receptor. P14416. HEK293 T-REx D2, calcium flux, EC20 dopamine potentiation. potentiation, % at 10 µM. 0.34% of 340,000 active. AID 485347;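 active means potentiation over 3 SD above the plate norm, cut at about 30% in these data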
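Tetracycline-induced HEK293 T-REx cells force-coupled to calcium signalling expressed D2; compounds were pin-added after a 10 s baseline, read kinetically 180 s, then an EC20 dopamine challenge followed with a further 180 s calcium read.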
D2 PAM-2: potentiates the human D2 dopamine receptor allosterically. DiscoveRx D2 beta-arrestin cells, luminescence, 90 min; 100% = 57 uM dopamine signal. 0.23% of 360,000 active. potentiation, % (concentration not given with the values). P14416; in the data active means potentiation above about 50%; inconclusive means mostly about 30% to 49%
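PathHunter beta-arrestin assay in DiscoveRx D2 cells. Compounds were added with an EC20 of dopamine (50 nM final) for 90 min at 37 deg C. Luminescence was read 1 h after detection reagent, with 57 uM dopamine as the EC100 control.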
D2 ag-1: agonists of human D2 dopamine receptor; HEK293 T-REx D2 cells, calcium flux agonist mode; 0.53% of 340,000 active; P14416; activation, % at 2 µM; AID 485358;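 active means activation over 3 SD above normal in the single-dose calcium agonist read, cut at about 30% in these data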
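HEK293 Trex D2 cells, tetracycline-induced, o/n 30 C 5% CO2; no-wash Ca dye, RT 30–90 min; 10-cycle baseline, 23 nl cpd added, kinetic Ca read 180 s; agonist hits = positive Ca response.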
D2 ag-2: agonists of human D2 dopamine receptor (beta-arrestin); P14416; DiscoveRx PathHunter D2 beta-arrestin, luminescence, 90 min; 100% = 57 uM dopamine signal; activation, % (concentration not given with the values); 0.084% of 360,000 active; AID 624465; in the data active means activation above about 40%; inconclusive means between about 15% and that limit
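DiscoveRx PathHunter D2 beta-arrestin cells (2,100/well) attached overnight, then compound-stimulated 90 min at 37 C in HBSS/10 mM HEPES/0.1% Tween-20 buffer; beta-galactosidase complementation read by luminescence after 1 h at ambient temperature. Dopamine 57 uM final (EC100) as control.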
Hits are given with their value; i = inactive; ? = inconclusive; nt = no result given; ! = not active in a repeat. Shown are actives, neighbours in structure and some others; about 2.4% of the full set was active somewhere.

SMILES	D2 antag	D2 PAM-1	D2 PAM-2	D2 ag-1	D2 ag-2
CCOC(=O)c1sc(NC(=O)c2ccncc2)c(C#N)c1C	i	31	?	i	i
COc1ccc(C(C(=O)NCC2CCCO2)N(C(=O)CNC(=O)c2ccco2)c2cc(C)cc(C)c2)cc1OC (stereo not drawn)	i	34	i	i	i
COc1cc2c(c(O)c1OC)C(=O)C(OC)CCC2 (stereo not drawn)	32	i	i	i	i
CN1CCc2c(n(CC(O)CNCc3ccccc3)c3ccccc23)C1=O (stereo not drawn)	66	i	i	i	i
COc1ccc(NC(=O)CCC(=O)Nc2ccc3nc(N4CCOCC4)cc(C)c3c2)c(OC)c1	i	i	i	i	i
O=C(c1ccco1)N1CCCN(C(=O)c2ccco2)CC1	i	i	i	i	i
CNCCC=C1c2ccccc2CCc2ccccc21	42	i	i	i	i
O=C(COC(=O)c1cccnc1Cl)c1ccc(Cl)s1	nt	nt	i	nt	i
CCOc1ccccc1CNC(=O)c1ccc(Cn2c(SCc3ccccc3)nc3cccnc32)cc1	nt	i	nt	i	nt
Cc1ccc(-n2c(SCC(N)=O)nc3c([nH]c4ccccc43)c2=O)cc1	i	32.4!	i	i	i
CCOc1ccc(OCCN(C)Cc2ccccc2)cc1	i	i	i	i	i
O=C(CN1CCC(n2nnc3cc(F)ccc32)CC1)NNC(=O)c1ccccc1	i	i	i	i	i
COc1ccc(CC(=O)Nc2cc(S(=O)(=O)N3CCCCC3)ccc2C)cc1	31	i	i	i	i
COCCn1c(CN2CCN(c3cccc(Cl)c3)CC2)nc2c1c(=O)n(C)c(=O)n2C	i	i	i	i	i
N#CC1=C(c2ccccc2)/C(=C/c2ccccc2)OC1=O	35.4	i	i	i	i
COc1ccc(S(=O)(=O)N2CCC(NC(=O)OCc3c(Cl)cccc3Cl)CC2)cc1	35	i	i	i	i
COc1cc(OC)cc(-c2nc3nc(C)c(CCC(=O)Nc4ccc(F)cc4F)c(C)n3n2)c1	nt	i	nt	nt	nt
O=C(Cc1cccs1)Nc1ccc(NC(=O)c2ccco2)cc1	30.7	i	i	i	i
Oc1ccc(/C=N/N=C/c2ccc(O)c(O)c2)cc1O	i	i	i	i	i
O=S(=O)(c1ccc(Br)cc1)c1nnn2c1nc(NCc1cccs1)c1sccc12	nt	i	nt	i	nt
COc1ccccc1OC1OC2COC(c3ccco3)OC2C(O)C1NC(C)=O (stereo not drawn)	i	i	i	i	i
CCCCC12CN3CC(C)(CN(C1)C3c1c(C)[nH]c(=O)[nH]c1=O)C2=O (stereo not drawn)	nt	i	nt	i	nt
COc1ccccc1/C=C1\SC(=S)N(CCC(=O)Nc2nnc(C)s2)C1=O	30.8	i	i	i	i
CCc1ccc(C(=O)c2cn(CC(=O)NCc3ccc(C)cc3)c3nc(C)ccc3c2=O)cc1	nt	i	nt	i	nt
Nc1ncnc(Nc2ccccn2)c1[N+](=O)[O-]	31	i	i	i	i
SMILES	D2 antag	D2 PAM-1	D2 PAM-2	D2 ag-1	D2 ag-2
CSc1nc2c(sc3ccccc32)c(=O)n1Cc1ccc(C)cc1	nt	i	nt	i	nt
O=c1cc(N2CCN(Cc3ccccc3)CC2)[nH]c(=O)n1-c1ccc(Br)cc1	38	i	i	i	i
COc1cc(-c2nnc(NC(=O)CCS(=O)(=O)c3ccc(F)cc3)o2)cc(OC)c1OC	i	i	i	i	i
COc1ccc(Nc2nc(C(=O)N3CCc4ccccc4C3)cs2)cc1	81	i	i	i	i
CC1=C(c2ccc(F)cc2)S(=O)(=O)N=C1N1CCC(C(=O)NCCc2cccc(C)c2)CC1	nt	i	nt	i	nt
O=C(C1=C[C@@H](c2coc3ccccc3c2=O)C[C@@H](OCCCCO)O1)N1CCOCC1	62.1	i	i	i	i
CCN(CC)S(=O)(=O)c1ccc(NC(=O)[C@H](CSCc2ccccc2)N2Cc3ccccc3C2=O)cc1	nt	i	nt	i	nt
Nc1ccc2oc(CCc3ccccc3)nc2c1	38	i	?	i	i
Nc1c(Cl)ncnc1NCc1ccccc1	56	nt	i	nt	i
Cc1ccccc1C(=O)NCCNc1ccc([N+](=O)[O-])cc1	32.8	i	i	i	i
Cc1cccc(S(=O)(=O)NCCc2cn3ccccc3n2)c1	32	i	i	i	i
Cc1ccc(SCC(=O)Nc2ccc(C(=O)Nc3ccc(O)cc3)cc2)cc1	72	i	i	i	i
CCOC(=O)c1c(C)[nH]c(C)c1S(=O)(=O)NCC1CCN(Cc2ccccc2OC)CC1	33	i	i	i	i
COc1ccc(C(=O)Nc2ccc(Cl)c(Cl)c2)c(OC)n1	i	i	i	i	i
Cc1c(C(=O)N2CC3(CC(c4cccc(NC(=O)[C@H]5CCC(=O)N5)c4)=NO3)C[C@@H]2C(N)=O)cc([N+](=O)[O-])cc1[N+](=O)[O-] (stereo partly drawn)	i	i	74	i	i
Cc1nnc2ccc(-c3ccc(NS(C)(=O)=O)cc3)nn12	32.6	i	i	i	i
CCOC(=O)C(=NCCCN(C)C)NNc1ccc(Br)cc1	i	i	i	i	i
Cc1cc(C)n(CC(=O)O)n1	i	i	i	i	i
O=C(NCC(c1cccnc1)N1CCc2ccccc21)c1ccc(F)c(F)c1 (stereo not drawn)	nt	i	nt	i	nt
COc1ccc(CN2C3CCC2CC(NC(=O)c2cccc(F)c2)C3)cc1 (stereo not drawn)	81	i	i	i	i
CN1CCc2c(n(CC(O)CN(CCO)CCO)c3ccccc23)C1=O (stereo not drawn)	i	i	i	i	i
Cc1cc(OCCn2cc(C(=O)c3cccs3)c3ccccc32)ccc1Cl	nt	i	nt	i	nt
Cc1cc(C)c(NC(=O)c2c(C)oc3c2C2=NCCN2C=N3)c(C)c1	nt	i	nt	i	nt
O=C(CCN1CCCCC1)Nc1cccc(Br)c1	55	i	i	i	i
CC1=Nc2ccc(C)cc2/C1=C/c1c(N)n2oc(C)cc2nc1=O	60.6!	i	i	i	i
SMILES	D2 antag	D2 PAM-1	D2 PAM-2	D2 ag-1	D2 ag-2
COc1ccccc1-c1cc(C(=O)NCc2ccccc2)no1	80.6	i	i	i	i
Cc1cc(C)c(C#N)c(SCc2ccccc2C)n1	34	i	i	i	i
CN(CCOCCOc1ccc(Cl)cc1Br)Cc1ccccc1	40	i	i	i	i
COc1cc(-c2nc(C(N)=O)c3c(n2)n(-c2cccc(C)c2)c(=O)n3C)cc(OC)c1OC	nt	i	nt	i	nt
O=C(CSc1nc(C2CC2)nc2ccccc12)N1c2ccccc2Sc2ccc(C(F)(F)F)cc21	i	i	60	i	i
c1ccc(Nc2ccccc2Nc2ccccn2)nc1	33.7	i	i	i	i
COC(=O)CSc1nnc(COc2ccc3ccccc3c2)o1	i	i	i	i	i
COCCNC(=O)c1ccc2c(c1)N(Cc1cc(C)ccc1C)C(=O)c1ccccc1S2(=O)=O	nt	i	nt	i	nt
O=C1c2ccccc2-c2nc3ccccc3n21	i	35	i	i	i
CCN1/C(=C/c2ccc3cc(C)ccc3[n+]2CC)Sc2ccccc21	i	i	i	36	i

Source: PubChem BioAssay (National Center for Advancing Translational Sciences (NCATS))
